Data published in PubChem BioAssay AID2782 (National Center for Advancing Translational Sciences (NCATS), 2010).
Inconclusive results are not listed. Entries that show only a call come without a potency. The source made the active and inactive calls. The call rests on the fitted dose curve; in most records, active means well fitted inhibition curve with a large enough effect in the polarisation, with a control signal flat (not every such curve was filed as active); inconclusive means small, poorly fitted or top-dose-only effect, or effect the other way, or a change in a side signal; inactive means no such curve, though single readings can be large or run the other way; the % refers to the polarisation.

Assay: Confirmation of Inhibitors Targeting the Menin-MLL Interaction in MLL Related Leukemias: Competition With Texas Red Labeled MLL-derived Mutant Peptide
Conditions: fluorescence polarization, Texas Red MLL peptide displacement; series mostly up to 94.6 µM
Procedure, shortened: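 FP competition using menin at 200 nM with Texas Red-labeled mutant MLL peptide (50 nM) plus fluorescein MLL-w.t. peptide (25 nM) in 50 mM Tris-HCl pH 7.5, 50 mM NaCl, 1 mM DTT, 0.05% BSA; compound added, 1 hr ambient; polarization read per label.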
Potency means the concentration at half of the fitted maximal effect.

Q: Which Potency does the source give for `COc1ccc(CN2CCN(C(C)C(=O)N(C)Cc3cccc(F)c3)CC2)cc1OC` (configuration not stated) here?
A: inactive

Q: For `CCC(C)C1NC(=O)C(CCNCS(=O)(=O)O)NC(=O)C(NC(=O)C(CCNCS(=O)(=O)O)NC(=O)C(NC(=O)C(CCNCS(=O)(=O)O)NC(=O)CCCCC(C)C)C(C)O)CCNC(=O)C(C(C)O)NC(=O)C(CCNCS(=O)(=O)O)NC(=O)C(CCNCS(=O)(=O)O)NC(=O)C(C(C)CC)NC1=O` (configuration not stated), which Potency is on record?
A: inactive

Q: With `NC(=O)c1ccc(NC(=O)c2cncn2-c2ccccc2)cc1` as the molecule, how does the Potency read?
A: inactive

Q: Which Potency does the source give for `CCOC(=O)c1cnc2ccc(OCC)cc2c1N1CCN(C)CC1` here?
A: 31.7 µM (active)

Q: For `CC(=O)NC1C(=O)N(CCN2CCOCC2)c2ccc(C)cc21` (configuration not stated), which Potency is on record?
A: 71 µM (active)

Q: For `Cc1ccc(S(=O)(=O)c2cc(OC(=O)c3ccco3)ccc2OC(=O)c2ccco2)cc1`, which Potency is on record?
A: inactive

Q: With `CCn1cnc2c1c(=O)n(CC(=O)O)c(=O)n2Cc1ccccc1` as the molecule, how does the Potency read?
A: inactive

Q: For `COc1ccccc1N(CC1CO1)S(=O)(=O)c1ccccc1` (configuration not stated), which Potency is on record?
A: inactive

Q: With `CN[C@H]1[C@H](O)[C@@H](O[C@@H]2[C@H](O)[C@@H](O[C@H]3OC(CN)=CC[C@H]3N)[C@@H](N)C[C@H]2N)OC[C@@]1(C)O` as the molecule, how does the Potency read?
A: inactive

Q: With `COc1ccccc1C(=O)Nc1ccccc1SC(=O)c1ccccc1OC` as the molecule, how does the Potency read?
A: inactive

Q: With `O=C(C[N+]12CC[N+](CC(=O)c3ccc(F)cc3)(CC1)CC2)c1ccc(F)cc1` as the molecule, how does the Potency read?
A: 35.5 µM (active)

Q: Which Potency does the source give for `COc1ccccc1NS(=O)(=O)c1cc(N2Cc3ccccc3C2=N)ccc1N1CCOCC1` here?
A: 50.1 µM (active)

Q: Which Potency does the source give for `CCCCC(=O)NC(=S)Nc1nnn(CCC)n1` here?
A: inactive

Q: Which Potency does the source give for `CCC(=O)Nc1ccc(-c2cc(-c3ccccc3)nc(-c3ccc(NC(=O)CC)cc3)n2)cc1` here?
A: 39.8 µM (active)

Q: With `O=C(NC(=S)Nc1nc(-c2ccc(Br)cc2)cs1)c1cccnc1` as the molecule, how does the Potency read?
A: inactive

Q: With `COc1ccc(Cn2nnnc2C(c2ccc3ncccc3c2)N2CCN(C3CCCCC3)CC2)cc1` (configuration not stated) as the molecule, how does the Potency read?
A: 89.1 µM (active)

Q: Which Potency does the source give for `CCC(C)CCCCC(=O)NC(CCN)C(=O)NC(C(=O)NC(CCN)C(=O)NC1CCNC(=O)C(C(C)O)NC(=O)C(CCN)NC(=O)C(CCN)NC(=O)C(CC(C)C)NC(=O)C(Cc2ccccc2)NC(=O)C(CCN)NC1=O)C(C)O` (configuration not stated) here?
A: 7.08 µM (active)

Q: With `CCN(CC)Cc1cc2[nH]c3c4ccc(Cl)cc4ncc3c2cc1OC` as the molecule, how does the Potency read?
A: 56.4 µM (active)

Q: For `COc1cc(NC(=O)c2cccnc2)c(OC)cc1NC(=O)c1ccc(Br)cc1`, which Potency is on record?
A: inactive

Q: Which Potency does the source give for `O=C(c1cc(F)c(F)cc1Cl)N1CCN(c2ncccn2)CC1` here?
A: inactive

Q: With `Cc1cc(N2CCOCC2)nc2ccc(Cl)cc12` as the molecule, how does the Potency read?
A: inactive

Q: For `COc1ccccc1C(=O)Nc1ccnn1C1CCN(CC2CC=CCC2)CC1` (configuration not stated), which Potency is on record?
A: 126 µM (active)

Q: For `O=C1NC(=S)N/C1=C/c1ccc2ccccc2c1`, which Potency is on record?
A: inactive

Q: Which Potency does the source give for `COc1ccc(N(CC(=O)NC2CC3CCC2C3)S(=O)(=O)c2ccc(C)cc2)cc1OC` (configuration not stated) here?
A: inactive

Q: For `CCc1nnc(NC(=O)C2(C)COC(c3ccc(OC)cc3)OC2)s1` (configuration not stated), which Potency is on record?
A: inactive

Q: For `CC(=O)Nc1ccc(-c2cc3ccccc3o2)cc1`, which Potency is on record?
A: inactive

Q: Which Potency does the source give for `O=C(Nc1ccc(F)c(Cl)c1)c1cc(-c2ccco2)on1` here?
A: 31.7 µM (active)

Q: Which Potency does the source give for `CC(C)Cc1cc(C(=O)NCCCN2CCOCC2)no1` here?
A: inactive

Q: For `Cc1ccc(C#CC(C)(O)C(C)(C)C)cn1` (configuration not stated), which Potency is on record?
A: inactive

Q: Which Potency does the source give for `O=C(c1cc2c(=O)n3ccccc3nc2s1)N1CCOCC1` here?
A: inactive

Q: For `COc1ccc(CC(=O)Nc2ccc(-c3nnc(-c4ccccc4)o3)cc2)cc1`, which Potency is on record?
A: inactive

Q: For `O=C(CSc1nnc(-c2c[nH]c3ccccc23)o1)c1ccc(-c2ccccc2)cc1`, which Potency is on record?
A: 35.5 µM (active)
